From the OligoGym collection come the findings set out here.
Also: reference of the scale not given here.

In the first experiment the target is PRODH2. In words: pooled miR-30 sensor sort-seq; sequence = guide strand. As to conditions: shRNA.
Consider TAACAGGTCCGGAGCATCCTGG, for which the sensor-assay potency score (higher = more potent) was -1.03.

TTAAAATTGGAAACGCTGTAGT yielded a sensor-assay potency score (higher = more potent) of 0.00998.

For the sequence TTGCTTCCTCTTAAAATTGGAA, the sensor-assay potency score (higher = more potent) was -1.06.

TGAAAATACGGTTCTCACGTTT returned a sensor-assay potency score (higher = more potent) of 0.0951.

Consider TAGTGTTATTGAATACATTTGA, for which the sensor-assay potency score (higher = more potent) was -0.549.

On to TTGAAAATACGGTTCTCACGTT, for which the sensor-assay potency score (higher = more potent) was -0.536.

For AATACATTTGAAAATACGGTTC, the sensor-assay potency score (higher = more potent) was -0.869.

The target in another experiment is PROM2. The description is as above. The following applies: shRNA.
For the sequence TTGAGCTGCAGGACTGTCCAGA, the sensor-assay potency score (higher = more potent) was -0.114.

TTGGCTAGGACATCTGAGGTCT showed a sensor-assay potency score (higher = more potent) of 0.382.

Turning to TGTAGGTCTCGTATCTCTGCAC, the sensor-assay potency score (higher = more potent) was -0.146.

On to TTGGGGGACATCAGAGACCAGG, for which the sensor-assay potency score (higher = more potent) is -1.48.

As for TAGGACATCTGAGGTCTCCAGC, the sensor-assay potency score (higher = more potent) was -0.69.

On to TATTTGGAGGTCTTGACGGCAA, for which the sensor-assay potency score (higher = more potent) was -0.214.

In the case of TTCTCCTCCTGGACCATGCTGG, the sensor-assay potency score (higher = more potent) was -0.874.

Turning to TTGACGGCAAAGATGATGCTGG, the sensor-assay potency score (higher = more potent) is -0.136.

Regarding TTCAGCTCTTGCACCACGCTGG, the sensor-assay potency score (higher = more potent) was -0.154.

TTGTGCTCTGTCTTCACTCGTC showed a sensor-assay potency score (higher = more potent) of 0.345.

On to TAGCTTGTTGGTATACTGGTTG, for which the sensor-assay potency score (higher = more potent) was -0.045.

The sequence TCACACAGGATCACACGGCTGT displayed a sensor-assay potency score (higher = more potent) of 0.353.

For a further experiment, the target named is PRPS1. Described as above. The following applies: shRNA.
For the sequence TTGGTGACTACTACTGCCTCAA, the sensor-assay potency score (higher = more potent) is -0.00628.

Regarding TCAGGTGAGACAATAGTGCAGT, the sensor-assay potency score (higher = more potent) came to 0.663.

On to TGATAATATGATCTGCACCTGC, for which the sensor-assay potency score (higher = more potent) is -0.404.

With TCACTCTCTTAGCTCCACCAGC, the sensor-assay potency score (higher = more potent) is -0.945.

TTGTCATTGATTTCGCCACAAC: the sensor-assay potency score (higher = more potent) was -1.49.

As to TAAATTGTCATTGATTTCGCCA, the sensor-assay potency score (higher = more potent) is -0.0544.

As for TATTGGTGACTACTACTGCCTC, the sensor-assay potency score (higher = more potent) is -1.03.

On to TACACTTTCACCAATTTCCACA, for which the sensor-assay potency score (higher = more potent) is -0.758.

TTTGCAACAAGCTTGGCTGAGA: the sensor-assay potency score (higher = more potent) was -0.163.

In the case of TATCTTTCTTATCCTGCCGGGC, the sensor-assay potency score (higher = more potent) was -0.757.

As for TAATATGATCTGCACCTGCTAC, the sensor-assay potency score (higher = more potent) is -0.935.

Regarding TTATCTTTCTTATCCTGCCGGG, the sensor-assay potency score (higher = more potent) was 0.175.

The target in a further experiment is PRPS2. The experiment is described as above. The following applies: shRNA.
With TATACTTGAAAGTTGTCGCCTC, the sensor-assay potency score (higher = more potent) is 0.742.

Turning to TGTCCTTTTTATCTTGTCGGGC, the sensor-assay potency score (higher = more potent) is -0.556.

For ATGACCTGAATCTTGGTGCAGT, the sensor-assay potency score (higher = more potent) was -0.901.

For TTGTCGTTAATTTCCCCGCAGC, the sensor-assay potency score (higher = more potent) is -0.905.

As to TTGTCCTTTTTATCTTGTCGGG, the sensor-assay potency score (higher = more potent) was -0.968.

Take TTCATTTTGTCCTCTTGCGGAA: the sensor-assay potency score (higher = more potent) was -0.733.

Turning to TTTCATTTTGTCCTCTTGCGGA, the sensor-assay potency score (higher = more potent) was -0.379.

On to TTCTGGAAATAGCTGGTCCAGA, for which the sensor-assay potency score (higher = more potent) was -1.31.

TGGTTGCTGAACTTCTTCGTGA: the sensor-assay potency score (higher = more potent) is -1.01.
